Experimental findings from paper PMC7862700, “An all-to-all approach to the identification of sequence-specific readers for epigenetic DNA modifications on cytosine” are described below.

Experiment in all cases: DAPPL (digital affinity profiling via proximity ligation, sequencing); 10 mM Tris-HCl pH 7.5, 50 mM NaCl, 1 mM DTT, 4% glycerol, room temperature, 30 min; GST-TFs on glutathione beads, 16-mer random dsDNA library, 0.1% formaldehyde crosslink after washing; high values mean tight binding
One experiment concerns the target T1, FEV (Homo sapiens, UniProt Q99581 1-238).
T1 sequence: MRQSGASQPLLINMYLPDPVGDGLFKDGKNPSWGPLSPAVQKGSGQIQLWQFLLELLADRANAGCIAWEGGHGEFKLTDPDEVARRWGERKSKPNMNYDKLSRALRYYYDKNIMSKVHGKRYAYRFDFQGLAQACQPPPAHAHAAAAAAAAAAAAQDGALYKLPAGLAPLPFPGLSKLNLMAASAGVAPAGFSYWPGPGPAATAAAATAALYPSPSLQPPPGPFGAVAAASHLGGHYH
Particulars: protein: recombinant; tags: N-terminal GST; dsDNA, one strand shown. The procedure, abridged:
(§1)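 Human transcription factors fused to GST were expressed in yeast, captured on glutathione beads, given DNA barcodes and pooled with a GST-only negative control. Pools were incubated with 200 nmole of a 16-mer random double-stranded DNA library in Tris/NaCl/DTT/glycerol buffer at room temperature for 30 min. They were then washed, crosslinked with 0.1% formaldehyde, proximity-ligated (BsaI/T4 ligase, 1 h, 37 °C), PCR-amplified and sequenced on an Illumina NextSeq500. Binding signal is each 6-mer's read frequency for a factor divided by its frequency for the GST control.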

Another experiment has as its target ETV5 (Homo sapiens, UniProt P41161 1-510). Particulars: protein: recombinant; tags: N-terminal GST; dsDNA, one strand shown. In outline: as §1
A further experiment deals with HSF1 (Homo sapiens, UniProt Q00613 1-529). Particulars: protein: recombinant; tags: N-terminal GST; chain copies: 3; dsDNA, one strand shown. In outline: as §1
The next experiment deals with T2, SPIC (Homo sapiens, UniProt Q8N5J4 1-248).
T2 sequence: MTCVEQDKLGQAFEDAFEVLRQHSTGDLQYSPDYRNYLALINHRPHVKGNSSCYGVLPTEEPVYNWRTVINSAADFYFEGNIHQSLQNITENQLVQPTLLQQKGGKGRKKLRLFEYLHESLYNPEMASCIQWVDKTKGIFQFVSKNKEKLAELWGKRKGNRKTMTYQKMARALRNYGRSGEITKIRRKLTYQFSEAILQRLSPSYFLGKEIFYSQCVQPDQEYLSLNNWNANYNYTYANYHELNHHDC
As to conditions: protein: recombinant; tags: N-terminal GST; dsDNA, one strand shown. The procedure, abridged: as §1

A further experiment addresses ELF4 (Homo sapiens, UniProt Q99607 1-663). Particulars: protein: recombinant; tags: N-terminal GST; dsDNA, one strand shown. The procedure, abridged:
as §1

For a further experiment, the target named is T3, ELK4 (Homo sapiens, UniProt P28324-2 1-405).
T3 sequence: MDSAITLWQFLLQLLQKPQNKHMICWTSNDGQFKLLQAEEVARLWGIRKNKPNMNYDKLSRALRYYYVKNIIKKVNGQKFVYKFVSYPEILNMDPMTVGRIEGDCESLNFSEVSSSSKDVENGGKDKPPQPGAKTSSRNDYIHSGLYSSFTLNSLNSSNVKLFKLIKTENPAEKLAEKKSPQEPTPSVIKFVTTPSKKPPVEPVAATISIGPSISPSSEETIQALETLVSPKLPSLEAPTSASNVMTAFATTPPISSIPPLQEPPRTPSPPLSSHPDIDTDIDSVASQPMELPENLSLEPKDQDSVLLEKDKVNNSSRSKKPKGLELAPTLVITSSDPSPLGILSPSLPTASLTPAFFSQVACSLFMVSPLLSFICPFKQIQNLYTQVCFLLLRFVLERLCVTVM
As to conditions: protein: recombinant; tags: N-terminal GST; dsDNA, one strand shown. The procedure, abridged:
as §1

Another experiment concerns the target T4, ETV2 (Homo sapiens, UniProt O00321 1-342).
T4 sequence: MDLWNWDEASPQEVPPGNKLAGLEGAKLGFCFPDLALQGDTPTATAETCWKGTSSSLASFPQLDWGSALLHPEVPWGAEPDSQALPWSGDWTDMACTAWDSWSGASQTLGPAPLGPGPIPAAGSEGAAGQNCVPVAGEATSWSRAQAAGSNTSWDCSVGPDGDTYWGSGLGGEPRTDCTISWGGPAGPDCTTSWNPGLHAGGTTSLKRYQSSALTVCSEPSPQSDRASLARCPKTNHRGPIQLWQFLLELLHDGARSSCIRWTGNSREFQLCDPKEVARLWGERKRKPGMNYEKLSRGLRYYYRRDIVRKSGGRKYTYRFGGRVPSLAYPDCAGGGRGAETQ
Particulars: protein: recombinant; tags: N-terminal GST; dsDNA, one strand shown. In outline: as §1

The next experiment deals with T5, ELF3 (Homo sapiens, UniProt P78545 1-371).
T5 sequence: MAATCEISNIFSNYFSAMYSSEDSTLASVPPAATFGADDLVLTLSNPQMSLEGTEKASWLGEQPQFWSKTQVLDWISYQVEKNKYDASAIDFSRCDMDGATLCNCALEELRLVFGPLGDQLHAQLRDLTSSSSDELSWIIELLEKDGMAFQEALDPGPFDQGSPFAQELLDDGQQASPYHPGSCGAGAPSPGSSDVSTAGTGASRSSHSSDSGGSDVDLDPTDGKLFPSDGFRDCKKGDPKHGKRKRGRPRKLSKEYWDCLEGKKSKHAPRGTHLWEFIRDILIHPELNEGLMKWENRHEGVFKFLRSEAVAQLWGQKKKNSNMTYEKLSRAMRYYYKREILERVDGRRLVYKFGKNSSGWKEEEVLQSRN
Particulars: protein: recombinant; tags: N-terminal GST; dsDNA, one strand shown. In outline:
as §1

A further experiment concerns the target CRX (Homo sapiens, UniProt O43186 1-299). Particulars: protein: recombinant; tags: N-terminal GST; dsDNA, one strand shown. In outline:
as §1

A further experiment deals with ETV1 (Homo sapiens, UniProt P50549 1-477). Particulars: protein: recombinant; tags: N-terminal GST; dsDNA, one strand shown. In outline:
as §1

ELF4, sequence (Q99607 whole entry): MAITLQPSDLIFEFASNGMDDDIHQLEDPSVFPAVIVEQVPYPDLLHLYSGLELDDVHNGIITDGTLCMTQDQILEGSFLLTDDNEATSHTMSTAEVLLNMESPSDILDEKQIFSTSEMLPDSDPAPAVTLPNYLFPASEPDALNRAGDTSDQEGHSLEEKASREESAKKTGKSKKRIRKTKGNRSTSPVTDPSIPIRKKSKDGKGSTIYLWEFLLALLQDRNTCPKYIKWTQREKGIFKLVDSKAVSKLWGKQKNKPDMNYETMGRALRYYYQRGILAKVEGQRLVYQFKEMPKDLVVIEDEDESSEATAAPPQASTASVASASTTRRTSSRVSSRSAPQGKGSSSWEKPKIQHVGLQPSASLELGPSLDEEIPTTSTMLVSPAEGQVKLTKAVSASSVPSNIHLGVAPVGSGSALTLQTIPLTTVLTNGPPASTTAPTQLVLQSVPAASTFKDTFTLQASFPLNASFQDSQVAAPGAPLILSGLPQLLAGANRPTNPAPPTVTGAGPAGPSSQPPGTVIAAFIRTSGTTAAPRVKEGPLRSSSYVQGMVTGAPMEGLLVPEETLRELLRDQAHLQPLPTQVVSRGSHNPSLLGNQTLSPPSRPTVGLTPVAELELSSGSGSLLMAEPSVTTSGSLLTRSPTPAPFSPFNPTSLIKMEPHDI
HSF1, sequence (Q00613 whole entry): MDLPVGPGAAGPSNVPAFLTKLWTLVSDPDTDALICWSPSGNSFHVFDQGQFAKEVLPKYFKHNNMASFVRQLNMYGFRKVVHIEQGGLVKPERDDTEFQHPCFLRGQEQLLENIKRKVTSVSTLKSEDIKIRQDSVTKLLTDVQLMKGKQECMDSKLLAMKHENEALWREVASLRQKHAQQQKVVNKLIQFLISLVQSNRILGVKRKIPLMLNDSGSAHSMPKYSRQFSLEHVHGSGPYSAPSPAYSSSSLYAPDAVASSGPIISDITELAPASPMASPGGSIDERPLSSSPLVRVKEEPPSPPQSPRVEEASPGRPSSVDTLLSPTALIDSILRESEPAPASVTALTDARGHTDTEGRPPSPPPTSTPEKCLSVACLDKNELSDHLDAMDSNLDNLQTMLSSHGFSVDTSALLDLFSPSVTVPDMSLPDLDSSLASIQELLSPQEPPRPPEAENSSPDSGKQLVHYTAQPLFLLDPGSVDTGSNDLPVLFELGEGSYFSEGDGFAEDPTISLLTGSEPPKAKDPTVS
ETV1, sequence (P50549 whole entry): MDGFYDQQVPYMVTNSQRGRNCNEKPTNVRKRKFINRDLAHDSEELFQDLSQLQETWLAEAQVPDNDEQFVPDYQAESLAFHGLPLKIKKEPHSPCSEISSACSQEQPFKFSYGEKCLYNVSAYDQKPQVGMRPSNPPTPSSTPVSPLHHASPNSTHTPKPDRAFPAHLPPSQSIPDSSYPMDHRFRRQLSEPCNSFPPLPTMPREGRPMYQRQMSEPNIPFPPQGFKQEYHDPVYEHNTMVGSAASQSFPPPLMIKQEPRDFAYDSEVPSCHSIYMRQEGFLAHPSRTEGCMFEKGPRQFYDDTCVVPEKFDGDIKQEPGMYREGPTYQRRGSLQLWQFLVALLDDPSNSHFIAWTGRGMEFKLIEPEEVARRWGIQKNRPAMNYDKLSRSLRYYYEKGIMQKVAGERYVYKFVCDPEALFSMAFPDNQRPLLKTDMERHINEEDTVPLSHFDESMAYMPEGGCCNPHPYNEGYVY
ETV5, sequence (P41161 whole entry): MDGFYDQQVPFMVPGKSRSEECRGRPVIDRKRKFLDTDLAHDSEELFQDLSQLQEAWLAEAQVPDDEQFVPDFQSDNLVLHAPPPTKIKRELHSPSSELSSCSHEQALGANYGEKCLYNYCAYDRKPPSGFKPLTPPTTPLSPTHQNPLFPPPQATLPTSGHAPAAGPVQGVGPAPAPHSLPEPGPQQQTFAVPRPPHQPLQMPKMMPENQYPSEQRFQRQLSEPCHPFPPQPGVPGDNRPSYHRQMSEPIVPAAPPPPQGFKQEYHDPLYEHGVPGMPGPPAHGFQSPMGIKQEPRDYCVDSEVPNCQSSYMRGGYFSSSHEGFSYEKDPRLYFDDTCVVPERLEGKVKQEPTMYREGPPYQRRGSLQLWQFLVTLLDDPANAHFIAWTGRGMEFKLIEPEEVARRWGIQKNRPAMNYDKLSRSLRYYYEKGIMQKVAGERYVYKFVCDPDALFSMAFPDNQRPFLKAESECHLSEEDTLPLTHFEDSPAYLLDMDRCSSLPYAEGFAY
CRX, sequence (O43186 whole entry): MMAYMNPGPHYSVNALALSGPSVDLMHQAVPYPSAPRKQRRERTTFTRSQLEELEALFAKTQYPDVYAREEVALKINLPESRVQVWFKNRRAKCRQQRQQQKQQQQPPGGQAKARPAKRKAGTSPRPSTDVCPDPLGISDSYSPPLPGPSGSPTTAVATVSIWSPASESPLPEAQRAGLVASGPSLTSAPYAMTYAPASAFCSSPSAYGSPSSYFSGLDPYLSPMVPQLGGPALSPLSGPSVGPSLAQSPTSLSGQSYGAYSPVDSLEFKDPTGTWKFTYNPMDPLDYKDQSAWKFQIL

Consider CACCTT, for which the binding signal with FEV was 1.31 fold enrichment (6-mer frequency, TF over GST control); in the experiment with ETV5 it was 1.18 fold enrichment (6-mer frequency, TF over GST control); with HSF1 it was 1.08 fold enrichment (6-mer frequency, TF over GST control); with SPIC, 1.2 fold enrichment (6-mer frequency, TF over GST control); with ELF4 it was 1.37 fold enrichment (6-mer frequency, TF over GST control); in the experiment with ELK4 it was 1.39 fold enrichment (6-mer frequency, TF over GST control). Also, the binding signal with ETV2 is 1.25 fold enrichment (6-mer frequency, TF over GST control); with ELF3 it was 1.26 fold enrichment (6-mer frequency, TF over GST control); with CRX, 1.1 fold enrichment (6-mer frequency, TF over GST control); with ETV1 it was 1.35 fold enrichment (6-mer frequency, TF over GST control).

Consider TTCCCC, for which the binding signal was 1.64 fold enrichment (6-mer frequency, TF over GST control) in the experiment with FEV; 1.71 fold enrichment (6-mer frequency, TF over GST control) with ETV5; 1.42 fold enrichment (6-mer frequency, TF over GST control) with HSF1; 1.87 fold enrichment (6-mer frequency, TF over GST control) with SPIC; 1.78 fold enrichment (6-mer frequency, TF over GST control) with ELF4; 1.48 fold enrichment (6-mer frequency, TF over GST control) in the experiment with ELK4. The binding signal with ETV2 was 1.8 fold enrichment (6-mer frequency, TF over GST control); with ELF3 it was 1.64 fold enrichment (6-mer frequency, TF over GST control); with CRX it was 1.44 fold enrichment (6-mer frequency, TF over GST control); in the experiment with ETV1, 1.69 fold enrichment (6-mer frequency, TF over GST control).

Take GTTAAG: the binding signal in the experiment with FEV was 1.02 fold enrichment (6-mer frequency, TF over GST control); in the experiment with ETV5, 1.03 fold enrichment (6-mer frequency, TF over GST control); in the experiment with HSF1, 1.3 fold enrichment (6-mer frequency, TF over GST control); with SPIC it was 1.06 fold enrichment (6-mer frequency, TF over GST control); with ELF4 it was 1.1 fold enrichment (6-mer frequency, TF over GST control); in the experiment with ELK4 it was 1.06 fold enrichment (6-mer frequency, TF over GST control). In addition, the binding signal with ETV2 is 1.1 fold enrichment (6-mer frequency, TF over GST control); with ELF3, 1.06 fold enrichment (6-mer frequency, TF over GST control); in the experiment with CRX, 1.87 fold enrichment (6-mer frequency, TF over GST control).

Take TGCCGC: the binding signal in the experiment with FEV was 1.27 fold enrichment (6-mer frequency, TF over GST control); in the experiment with ETV5 it was 1.23 fold enrichment (6-mer frequency, TF over GST control); with HSF1, 1.03 fold enrichment (6-mer frequency, TF over GST control); with SPIC it was 1.15 fold enrichment (6-mer frequency, TF over GST control); with ELF4, 1.35 fold enrichment (6-mer frequency, TF over GST control); in the experiment with ELK4, 1.23 fold enrichment (6-mer frequency, TF over GST control). In addition, the binding signal was 1.06 fold enrichment (6-mer frequency, TF over GST control) in the experiment with ETV2; 1.07 fold enrichment (6-mer frequency, TF over GST control) in the experiment with ELF3; 1.3 fold enrichment (6-mer frequency, TF over GST control) with ETV1.

As to AAGCAG, the binding signal with FEV is 1.09 fold enrichment (6-mer frequency, TF over GST control); with ETV5, 1.18 fold enrichment (6-mer frequency, TF over GST control); with HSF1, 1.05 fold enrichment (6-mer frequency, TF over GST control); in the experiment with SPIC, 1.09 fold enrichment (6-mer frequency, TF over GST control); in the experiment with ELF4, 1.12 fold enrichment (6-mer frequency, TF over GST control); with ELK4 it was 1.06 fold enrichment (6-mer frequency, TF over GST control). Further, the binding signal with ETV2 is 1.13 fold enrichment (6-mer frequency, TF over GST control); in the experiment with ELF3, 1.04 fold enrichment (6-mer frequency, TF over GST control); with CRX, 1.11 fold enrichment (6-mer frequency, TF over GST control); with ETV1 it was 1.19 fold enrichment (6-mer frequency, TF over GST control).

Turning to AATCAG, the binding signal was 1.07 fold enrichment (6-mer frequency, TF over GST control) in the experiment with FEV; 1.15 fold enrichment (6-mer frequency, TF over GST control) with ETV5; 1.19 fold enrichment (6-mer frequency, TF over GST control) in the experiment with HSF1; 1.2 fold enrichment (6-mer frequency, TF over GST control) with SPIC; 1.05 fold enrichment (6-mer frequency, TF over GST control) with ELF4; 1.16 fold enrichment (6-mer frequency, TF over GST control) with ELK4. The binding signal in the experiment with ETV2 was 1.01 fold enrichment (6-mer frequency, TF over GST control); with ELF3, 1.14 fold enrichment (6-mer frequency, TF over GST control); with CRX it was 1.42 fold enrichment (6-mer frequency, TF over GST control); with ETV1, 1.01 fold enrichment (6-mer frequency, TF over GST control).

Consider CCCCGA, for which the binding signal with FEV is 1.18 fold enrichment (6-mer frequency, TF over GST control); in the experiment with ETV5, 1.14 fold enrichment (6-mer frequency, TF over GST control); in the experiment with HSF1, 1.28 fold enrichment (6-mer frequency, TF over GST control); in the experiment with SPIC, 1.14 fold enrichment (6-mer frequency, TF over GST control); with ELF4 it was 1.29 fold enrichment (6-mer frequency, TF over GST control); with ELK4 it was 1.15 fold enrichment (6-mer frequency, TF over GST control). For the same sequence, the binding signal was 1.24 fold enrichment (6-mer frequency, TF over GST control) in the experiment with ETV2; 1.35 fold enrichment (6-mer frequency, TF over GST control) with ELF3; 1.14 fold enrichment (6-mer frequency, TF over GST control) in the experiment with CRX.
